This is part of a sample that, as a whole, favours compounds with a hit. Of some 83,000 tested, about 20% had one in any assay.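 Compound tested at a single concentration for 48 hours in 96-well plates; a percent growth value below 10 was scored as active.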 A number with no mark means an inactive call. The source made the active and inactive calls.

This assay has as its system HL-60(TB) leukemia. Briefly: NCI-60 one-dose screen, 48 h (100 = growth as untreated, 0 = no growth, -100 = all killed). The conditions noted are these: 10 µM unless noted.
For the compound `COC(=O)c1ccc2[nH]c(O)c(C(=Nc3ccc(N(C)C(=O)CN4CCN(C)CC4)cc3)c3cccc(OC)c3)c2c1`, the growth was -35.9% (active).

In the case of `CN1CCCCC1CCN1c2ccccc2Sc2ccc(Br)cc21` (configuration not stated), the growth was 34.9%.

`Cc1ccc(C(=O)NN2C(=O)CSC2c2ccc(Cl)cc2)cn1` (configuration not stated): the growth was 139%.

Regarding `CC(=O)O[C@H]1CC[C@]2(C)[C@H]3C(=O)C=C4[C@@H]5C[C@](C)(C(=O)N6CCCNCC6)CC[C@]5(C)CC[C@@]4(C)[C@]3(C)CC[C@H]2C1(C)C`, the growth was -61.9% (active).

For the compound `COCCCNc1nc(NC(=O)c2cc(Br)cc(C(F)(F)F)c2)cc(-c2cccnc2)n1`, the growth was 94.6%.

As for `O=CN1N=C(c2ccc3c(c2)OCO3)CC1c1cccc(Nc2ccnc3cc(C(F)(F)F)ccc23)c1` (configuration not stated), the growth is 72.8%.

For the compound `COc1cc2oc(-c3ccc(O)cc3)cc(=O)c2c(O)c1-c1c(OC)cc(O)c2c(=O)cc(-c3ccc(O)cc3)oc12`, the growth is 0.122% (active).

On to `COc1cc(NC(=O)CCSc2nc3ccc(C)cc3c(=O)n2Cc2ccccc2)cc(OC)c1OC`, for which the growth was 116%.

Regarding `COc1ccc(-c2nc(SCC(=O)Nc3ccc(C(=O)/C=C/c4ccc(Cl)cc4)cc3)[nH]c(=O)c2C#N)cc1`, the growth was 105%.

Turning to `Cc1ccc(-c2nc(N3CCN(CC(=O)Nc4ccc(Cl)c(C(F)(F)F)c4)CC3)c3ccccc3n2)cc1`, the growth is 97.6%.

On to `CC(C)C1=NOC(=O)C1=Cc1cn(-c2cccnc2)nc1-c1ccccc1`, for which the growth was -0.56% (active).

Regarding `CC(C)N(Cc1ccccc1)c1c(Cl)ssc1=O`, the growth is 113%.
